Measurements published in PubChem BioAssay (NCATS).
Values without a mark were called inactive. Results filed as inconclusive are left out. Entries that show only a call come without a potency. Calls of active or inactive are those of the source. Calls follow the shape of the dose curve; as a rule, active = well fitted curve in the direction sought with a large enough effect; inconclusive = small, poorly fitted or top-dose-only effect, or another doubt; inactive = no such curve, though single readings can be large; an effect the other way counts as inactive or inconclusive. Numbered stars: 1 amine (or outer) side, 2 acyl side, 3 side chain; on linkers, the order of the positions; unused ones are H or OH. Square brackets hold non-standard residues; d marks the D form. Peptide text beside a SMILES is read from it. X1 = CCCCCCCCCC(=O)[C@H](C(=O)[*:2])[C@@H]1CNC(=O)[C@@H](N[*:1])CS1

Columns and labels:
[1] = tested on: Zika virus NS2B-NS3 protease (linked construct); assay: Primary screen NINDS Rhodamine qHTS for Zika virus inhibitors (AID 1347160); also: potency is read from the fitted curve at half-maximal effect; nearly all actives have a fitted effect of over 55% in size
Method in brief: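 Single-chain NS2B-NS3 protease, 25 nM, pH 8.0; compounds preincubated 15 min. Activity: Rhodamine110 release from 1.5 microM substrate over 15 min, room temperature, data fitted to 4-parameter Hill.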

[2] = HPAF-II Cancer Cell Toxicity qHTS against the NCATS CANVASS Library (AID 1347346); also: series mostly up to about 38 µM; nearly all actives have a fitted effect of over 55% in size
Method in brief: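 1000 HPAF-II cells/well; 4 h pre-incubation; 11-pnt compound titration; 72 h, 37 degrees C/5% CO2; CellTiter-Glo, 15 min RT; luminescence read.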

[3] = U-118MG Cancer Cell Toxicity qHTS against the NCATS CANVASS Library (AID 1347351); also: series mostly up to about 38 µM
Method in brief: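 Step one: seed 1000 cells per well. Step two: incubate 4 h. Step three: add test compounds in 11 concentrations. Step four: culture 72 h, then add CellTiter-Glo and record luminescence after 15min.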

[4] = COV-362 Cancer Cell Toxicity qHTS against the NCATS CANVASS Library (AID 1347352); also: series mostly up to about 38 µM
Method in brief: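 1000 cells/well, 4 h pre-incubation 37 °C/5% CO2; 11-pnt titration; 72 h; CellTiter-Glo 15 min RT, luminescence.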

[5] = HPAF-II 24hr Apoptosis Induction qHTS against the NCATS CANVASS Library (AID 1347356)
Method in brief: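 500 HPAF-II cells/well; compounds in 11-pnt qHTS; 24 h, 37 C/5% CO2; Caspase-Glo 3/7 added, 15 min RT dark; luminescence read. Doxorubicin control.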

[6] = HEK293 18hr Apoptosis Induction qHTS against the NCATS CANVASS Library (AID 1347357)
Method in brief: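 HEK293 cells (500/well, DMEM + 10% FBS) treated with an 11-point series for 18 h at 37 degrees C. Caspase-3/7 activity read by Caspase-Glo luminescence after 15 min at room temperature.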

[7] = HEK293 24hr Apoptosis Induction qHTS against the NCATS CANVASS Library (AID 1347359)
Method in brief: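 HEK293 cells (500/well, DMEM + 10% FBS) were exposed to compounds in an 11-point series for 24 hours at 37 degrees C, then caspase-3/7 activity was read by Caspase-Glo DEVD luciferase luminescence after 15 min.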

[8] = HEK293 12hr Apoptosis Induction qHTS against the NCATS CANVASS Library (AID 1347361)
Method in brief: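 HEK293 cells (500/well) were exposed to an 11-point qHTS concentration series for 12 hours at 37 degrees C. Caspase-3/7 activity was then read by DEVD-substrate luciferase luminescence after 15 min at room temperature.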

[9] = target: Luciferin 4-monooxygenase (Photinus pyralis) (UniProt P08659); assay: Firefly luciferase counterscreen qHTS: Assay Interference Panel against the NCATS CANVASS Library (AID 1347363); also: series mostly up to about 57 µM
Method in brief: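 Purified P. pyralis luciferase was added to compounds (11-point series) preincubated 15 min at room temperature with substrate containing 0.013 mM D-luciferin and 0.013 mM ATP; luminescence was read after 5 min.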

[10] = KB-3-1 Cancer Cell Toxicity qHTS against the NCATS CANVASS Library (AID 1347366); also: nearly all actives have a fitted effect of over 75% in size
Method in brief: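 KB-3-1 cells (500/well) in DMEM with 10% FBS were exposed to compounds for 72 h at 37C. Viability was read by CellTiter-Glo luminescence.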

[11] = qHTS for ATAD5 Agonist screened against the NCATS CANVASS Library (AID 1347367);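 also: luciferase reporter driven by ATAD5 which rises upon DNA damage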
Method in brief: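 Luciferase reporter under ATAD5 control, stably integrated in HEK293T cells (2000/well). Compounds (11 points) incubated 16 h at 37C; viability read first by CellTiter-Fluor, then luminescence reporting ATAD5 activation. MMS positive control.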

[12] = MCF7 Cancer Cell Toxicity qHTS against the NCATS CANVASS Library (AID 1347369)
Method in brief: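 MCF7 cells (500/well) were exposed 72 h at 37 °C to compounds in an 11-point series. Viability was read as ATP content by CellTiterGlo luminescence.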

[13] = qHTS for ATAD5 Antagonist screened against the NCATS CANVASS Library (AID 1347370);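 also: HEK293T cells carrying an ATAD5 luciferase reporter co-treated with 10 µM 5-fluorouridine; series mostly up to about 46 µM; nearly all actives have a fitted effect of over 65% in size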
Method in brief: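 HEK293T-ATAD5 luc reporter, 2000 cells/well; 5hr attach; cpd + 10 uM 5-FUrd; 16hr 37C, 5% CO2. Readouts: CellTiter-Fluor fluorescence (1hr), then Amplite luciferase luminescence (30min RT).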

[14] = J3T Cancer Cell Toxicity qHTS against the NCATS CANVASS Library (AID 1347371)
Method in brief: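 Dog glioma J3T, 500 cells/well; cpd 11-pt qHTS; 72 hr, 37C/5% CO2; CellTiterGlo ATP luminescence readout.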

[15] = 10-beta competent E. coli microbial cell viability qHTS against the NCATS CANVASS Library (AID 1347376); also: series mostly up to about 46 µM
Method in brief: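 Luminescence from BacTiter-Glo ATP detection served as the viability read-out; bacteria (0.2 OD) had been incubated overnight at 37C with pin-transferred compounds at 11 concentrations.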

[16] = qHTS for Inflammasome Signaling Inhibitors: IL-1-beta AlphaLISA screen against the NCATS CANVASS Library (AID 1347379);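 also: human THP-1 cells primed with LPS then triggered with ATP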
Method in brief: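 THP-1, 1 hr compound pre-incubation, then LPS 250 ng/mL + ATP 1.25 mM (final); 16 hr total with compound; IL-1B AlphaLISA, ex 680/em 615 nm; 11-point qHTS, up to 57.5 uM final.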

[17] = Inflammasome Signaling qHTS Counterscreen: IL-1-beta AlphaLISA counterscreen against the NCATS CANVASS Library (AID 1347381);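 also: cell-free check with purified IL-1β in medium and no THP-1 cells; series mostly up to about 57 µM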
Method in brief: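 Here, no cellular stimulation occurs; compounds in an 11-point series meet 4 pg purified IL-1-beta directly. Bead-based AlphaLISA detection follows (1 h acceptor/antibody, then 30 min donor, dark, room temperature), with excitation at 680 nm.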

[18] = Vero-766 cells viability qHTS against the NCATS CANVASS Library: Counterscreen for Zika virus inhibition assay (AID 1347394); also: series mostly up to about 46 µM; nearly all actives have a fitted effect of over 60% in size
Method in brief: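 Vero 766 cells (1000/well), without Zika virus, were exposed to compounds for 72 h at 37C. Viability was measured by CellTiter Glo luminescence. Media-only wells served as 100% inhibition.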

[19] = Viability qHTS for inhibitors of the SERCaMP assay screened against the NCATS CANVASS Library (AID 1347400); also: series mostly up to about 92 µM; nearly all actives have a fitted effect of over 70% in size
Method in brief: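 CellTiter-Glo luminescence readout after 48 h compound exposure (11-pnt qHTS series) of SH-SY5Y-GLuc SERCaMP MJH297 cells seeded at 1000 cells/well; bortezomib positive control.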

[20] = target: Nuclear receptor subfamily 1 group I member 3 (Homo sapiens) (UniProt Q14994); assay: qHTS for Constitutive Androstane Receptor (CAR) Agonist screened against the NCATS CANVASS Library (AID 1347373);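 also: every well also contained 1.5 µM PK11195 alongside the test compound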
Method in brief: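 Luciferase read-out (ONE-Glo, 30 min RT) of CYP2B6-2.2kb promoter activity in double-stable HepG2-hCAR cells after 24hr compound exposure with 1.5uM PK11195 present; viability measured first by CellTiter-Fluor.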

Nuclear receptor subfamily 1 group I member 3 (Homo sapiens), sequence (Q14994 whole entry, looked up): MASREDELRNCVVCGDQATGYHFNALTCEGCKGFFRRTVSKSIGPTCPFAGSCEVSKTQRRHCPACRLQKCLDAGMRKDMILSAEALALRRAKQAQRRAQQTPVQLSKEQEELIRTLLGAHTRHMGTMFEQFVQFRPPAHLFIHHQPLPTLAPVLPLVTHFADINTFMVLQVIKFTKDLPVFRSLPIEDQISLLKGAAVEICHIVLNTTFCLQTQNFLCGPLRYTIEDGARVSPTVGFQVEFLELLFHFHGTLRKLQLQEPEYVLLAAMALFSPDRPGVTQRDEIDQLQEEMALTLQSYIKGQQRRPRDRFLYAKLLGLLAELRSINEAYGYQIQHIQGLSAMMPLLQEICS
Luciferin 4-monooxygenase (Photinus pyralis), sequence (P08659 whole entry, looked up): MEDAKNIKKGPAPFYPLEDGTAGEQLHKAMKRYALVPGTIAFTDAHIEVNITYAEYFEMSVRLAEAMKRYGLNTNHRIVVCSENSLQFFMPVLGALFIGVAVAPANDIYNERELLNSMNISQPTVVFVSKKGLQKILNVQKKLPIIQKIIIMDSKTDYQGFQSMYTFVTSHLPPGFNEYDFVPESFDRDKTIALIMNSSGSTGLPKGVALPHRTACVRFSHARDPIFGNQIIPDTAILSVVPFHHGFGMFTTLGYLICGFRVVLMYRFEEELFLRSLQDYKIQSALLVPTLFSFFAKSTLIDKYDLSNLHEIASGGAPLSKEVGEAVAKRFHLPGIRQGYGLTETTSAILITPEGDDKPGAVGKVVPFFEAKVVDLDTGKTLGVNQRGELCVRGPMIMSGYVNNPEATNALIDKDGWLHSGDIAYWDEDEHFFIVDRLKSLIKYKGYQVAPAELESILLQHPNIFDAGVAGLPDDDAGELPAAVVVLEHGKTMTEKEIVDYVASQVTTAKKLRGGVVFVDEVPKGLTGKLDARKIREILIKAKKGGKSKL

SMILES	Potency [1]	Potency [2]	Potency [3]	Potency [4]	outcome [5]	Potency [6]	Potency [7]	Potency [8]	Potency [9]	Potency [10]	Potency [11]	Potency [12]	Potency [13]	Potency [14]	outcome [15]	Potency [16]	outcome [17]	Potency [18]	Potency [19]	outcome [20]
C[C@@H]1C(=O)[C@]23CC[C@H]1C[C@]21O[C@H]2C(C)(C)C=CC(=O)[C@@]23COC1=O	62.1 µM (active)	inactive	inactive	inactive	inactive	inactive	inactive	inactive	inactive	inactive	inactive	inactive	inactive	inactive	inactive	inactive	inactive	inactive	inactive	
C=C1C[C@@]23C=CC(=O)[C@@](C)(CCC(=O)Nc4c(O)ccc(C(=O)O)c4O)C2C[C@@H]1CC3 (some centres undefined)	27.7 µM (active)	inactive	inactive	inactive	inactive	inactive	inactive	inactive	inactive	inactive	inactive	inactive	inactive	inactive	inactive	inactive	inactive	inactive	inactive	inactive
CCCCCCCCCC(=O)[C@@H]1C(=O)N[C@@H](CC(C)C)C(=O)N[C@H](C)C(=O)N2CCC[C@H]2C(=O)N[C@@H](C(C)C)C(=O)N[C@H]2CS[C@H]1CNC2=O (cyclo(L[dA]PV[X1]))	4.4 µM (active)	inactive	inactive	inactive	inactive	inactive	inactive	inactive	inactive	inactive	inactive	inactive	inactive	inactive	inactive	inactive	inactive	inactive	inactive	inactive
COc1cc(O)c2c3c(c(O)cc(C)c13)C(=O)OC2	22 µM (active)	inactive	inactive	inactive	inactive	inactive	inactive	inactive	inactive	inactive	inactive	inactive	inactive	inactive	inactive	inactive	inactive	inactive	inactive	inactive
Oc1ccc(C2c3c(O)cc(O)cc3[C@@H]3C(c4ccc(O)cc4)c4c(O)cc(O)cc4[C@H]23)cc1 (some centres undefined)	34.9 µM (active)	inactive	inactive	inactive	inactive	inactive	inactive	inactive	inactive	inactive	inactive	inactive	inactive	inactive	inactive	inactive	inactive	inactive	inactive	inactive
